Measured values taken from PubChem BioAssay.
For part of these data: Potency and affinity values are given separately. The source made the active and inactive calls.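 How the source made its calls, unless noted: active means calcium signal cut by more than 3 SD below the full-agonist control yet still positive, in both repeats and the earlier primary screen; inactive means the rest.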

Key:
[1] = test system: TRPC4 beta (transient receptor potential cation channel C4), mouse; test: TRPC4 cation channel opening, retest – cell-based, Fluo4 calcium, HEK293 TRPC4beta/mu-opioid, duplicates, 10 µM, confirmation (AID 2426;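 active means fluorescence ratio normalized to control raised more than 50% in primary screen plus both repeat runs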); settings: Fluo4 calcium fluorescence, at 10 µM; stronger effect = higher value
[2] = test system: transient receptor potential cation channel C4 beta (TRPC4), mouse; test: TRPC4 cation channel opening, second retest – cell-based, second round, Fluo4, HEK293 TRPC4beta/mu-opioid, 1 µM, confirmation (AID 2461;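 active means primary screen active and over 50% activation in each of two duplicate runs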); settings: Fluo4 calcium fluorescence, at 1 µM; stronger effect = higher value
[3] = test system: TRPC4 (transient receptor potential cation channel C4 beta), mouse; test: potentiation of DAMGO EC20 TRPC4 response – cell-based, second round, Fluo-4, HEK293 TRPC4beta/mu-opioid, 1 µM, confirmation (AID 2554;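 active means primary screen hit whose fluorescence ratio, in both repeats, exceeds the weak agonist control mean by 3 SD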); settings: DAMGO EC20, Fluo-4 calcium flux, at 1 µM; stronger effect = higher value
[4] = test system: TRPC4 beta (transient receptor potential cation channel C4), mouse; test: potentiation of DAMGO EC20 TRPC4 response – cell-based, Fluo-4, HEK293 TRPC4beta/mu-opioid, confirmation (AID 2555;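 active means primary screen hit whose calcium fluorescence ratio, in both repeats, exceeds the weak agonist control mean by 3 SD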); settings: DAMGO EC20, Fluo-4 calcium flux, at 10 µM; stronger effect = higher value
[5] = molecular target: Short transient receptor potential channel 4 (Mus musculus) (UniProt Q9QUQ5); test: blockers of DAMGO-evoked TRPC4 calcium flux – cell-based, Fluo4, HEK293 TRPC4beta/mu-opioid, confirmation (AID 2636); settings: at 10 µM; stronger effect = higher value
[6] = molecular target: Short transient receptor potential channel 4 (Mus musculus) (UniProt Q9QUQ5); test: blockers of DAMGO-evoked TRPC4 calcium flux – cell-based, second round, Fluo4, HEK293 TRPC4beta/mu-opioid, 1 µM, confirmation (AID 2637;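 active means calcium signal ratio cut to more than 3 SD under the fully stimulated control mean yet still positive, in both repeats and the primary screen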); settings: at 1 µM; stronger effect = higher value
[7] = molecular target: Short transient receptor potential channel 4 (Mus musculus) (UniProt Q9QUQ5); test: calcium entry via TRPC4 opening agents – cell-based, HEK293 TRPC4/mu-opioid, Fluo-4 calcium, dose response (AID 434937;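 active means primary screen activator hit with a dose response curve and TRPC4 channel activation at any tested dose; inactive means no activation, no dose response, or not a primary hit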)
[8] = molecular target: Short transient receptor potential channel 4 (Mus musculus) (UniProt Q9QUQ5); test: potentiation of DAMGO-evoked TRPC4 calcium signal – cell-based, HEK293 TRPC4/mu-opioid, Fluo-4 calcium, EC20 DAMGO, dose response (AID 434941;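 active means earlier screen potentiator hit that boosts the TRPC4 ion channel at some dose, with a dose response; inactive means no potentiation, no dose response, or not a prior hit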;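 further: calcium entry triggered by an EC20 dose of DAMGO at the co-expressed mu-opioid receptor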)
[9] = molecular target: Short transient receptor potential channel 4 (Mus musculus) (UniProt Q9QUQ5); test: block of DAMGO-driven TRPC4 calcium entry – cell-based, HEK293 TRPC4/mu-opioid, Fluo-4 calcium, dose response (AID 434942;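 active means primary screen inhibitor hit that blocks the TRPC4 channel at some tested dose, yielding a dose curve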)
[10] = molecular target: Short transient receptor potential channel 6 (Mus musculus) (UniProt Q61143); test: TRPC6 blockade by TRPC4 inhibitor hits – cell-based, HEK293, membrane potential dye, duplicate, selectivity assay for TRPC4 inhibitor project, confirmation (AID 434948;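 active means active in primary screen and both duplicates, each dropping signal beyond three positive-control SD with fluorescence still positive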); settings: HEK293 TRPC6, membrane potential dye fluorescence, at 10 µM, stimulated with maximal-effect acetylcholine; stronger effect = higher value
[11] = molecular target: Short transient receptor potential channel 6 (Mus musculus) (UniProt Q61143); test: TRPC6 opening by TRPC4 activator hits – cell-based, HEK293, membrane potential dye, duplicate, selectivity assay for TRPC4 activator project, confirmation (AID 434950;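 active means membrane potential signal rise above negative control mean plus 3 SD in both duplicates, also active in the earlier TRPC4 screen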); settings: HEK293 TRPC6, membrane potential fluorescence, at 10 µM; activation: stronger effect = higher value; outcome: activation
[12] = molecular target: Short transient receptor potential channel 6 (Mus musculus) (UniProt Q61143); test: positive modulators of mouse TRPC6 channel – HEK293 cells, membrane potential dye, duplicate, selectivity assay for TRPC4 potentiator project, confirmation (AID 434952;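 active means compound raising the membrane signal above positive-control mean plus 3 SD in both repeats, and a primary screen hit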); settings: HEK293 TRPC6, membrane potential dye fluorescence, at 10 µM, maximal acetylcholine added after compound; stronger effect = higher value
[13] = molecular target: Short transient receptor potential channel 4 (Mus musculus) (UniProt Q9QUQ5); test: calcium flux activators in TRPC4/5HT1a cells, counter-screen for TRPC4 activator project, cell-based, second counter screen, HEK293 TRPC4/5HT1a, Fluo-4 (AID 434977;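 active means calcium signal rise above buffer-control mean plus 5 SD in both duplicates, and also a hit in the primary screen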); settings: Fluo-4 calcium flux, at 10 µM; stronger effect = higher value
[14] = serotonin-gated TRPC4 signal block – cell-based, second counter screen, HEK293 TRPC4/5HT1a, Fluo-4, counter-screen for TRPC4 inhibitor project, confirmation (AID 434978;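 active means primary screen active whose calcium signal fell more than 3 SD beyond the full-serotonin control mean in both duplicate plates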;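 on outcome: serotonin given first at submaximal then at maximal dose after compound preincubation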); settings: Fluo-4 calcium flux, at 10 µM, serotonin added to trigger calcium flux; stronger effect = higher value
[15] = test system: TRPC4 (mouse), co-expressed with 5HT1a in HEK293; test: enhancement of serotonin-evoked TRPC4 response – cell-based, second counter screen, HEK293 TRPC4/5HT1a, Fluo-4, counter-screen for TRPC4 potentiator project, confirmation (AID 434979;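 active means signal rise over 3 SD above mean of control wells given weak agonist, in both repeats and first screen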); settings: Fluo-4 calcium flux, at 10 µM, serotonin added at its EC20 dose; stronger effect = higher value
[16] = nonspecific calcium rise without TRPC4 – cell-based, HEK293 mu-opioid receptor line, counter-screen for TRPC4 activator project, confirmation (AID 449723;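 active means hit in primary screen, with calcium signal over 5 SD above buffer well mean in both duplicates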;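 further: counter screen cells carry the mu-opioid receptor alone and lack TRPC4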); settings: HEK293 mu-opioid cells, Fluo-4 calcium fluorescence, at 10 µM; stronger effect = higher value
[17] = nonspecific potentiation of DAMGO calcium response – cell-based, HEK293 mu-opioid receptor line, counter-screen for TRPC4 allosteric potentiator project, confirmation (AID 449724;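 active means calcium signal rise more than 3 SD above the low-dose agonist control mean, in both duplicate plates and the primary screen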); settings: HEK293 mu-opioid receptor cells, Fluo-4 calcium flux, at 10 µM, compound added before EC20 DAMGO stimulus; stronger effect = higher value

Chain of Short transient receptor potential channel 6 (Mus musculus) (Q61143 whole entry, looked up): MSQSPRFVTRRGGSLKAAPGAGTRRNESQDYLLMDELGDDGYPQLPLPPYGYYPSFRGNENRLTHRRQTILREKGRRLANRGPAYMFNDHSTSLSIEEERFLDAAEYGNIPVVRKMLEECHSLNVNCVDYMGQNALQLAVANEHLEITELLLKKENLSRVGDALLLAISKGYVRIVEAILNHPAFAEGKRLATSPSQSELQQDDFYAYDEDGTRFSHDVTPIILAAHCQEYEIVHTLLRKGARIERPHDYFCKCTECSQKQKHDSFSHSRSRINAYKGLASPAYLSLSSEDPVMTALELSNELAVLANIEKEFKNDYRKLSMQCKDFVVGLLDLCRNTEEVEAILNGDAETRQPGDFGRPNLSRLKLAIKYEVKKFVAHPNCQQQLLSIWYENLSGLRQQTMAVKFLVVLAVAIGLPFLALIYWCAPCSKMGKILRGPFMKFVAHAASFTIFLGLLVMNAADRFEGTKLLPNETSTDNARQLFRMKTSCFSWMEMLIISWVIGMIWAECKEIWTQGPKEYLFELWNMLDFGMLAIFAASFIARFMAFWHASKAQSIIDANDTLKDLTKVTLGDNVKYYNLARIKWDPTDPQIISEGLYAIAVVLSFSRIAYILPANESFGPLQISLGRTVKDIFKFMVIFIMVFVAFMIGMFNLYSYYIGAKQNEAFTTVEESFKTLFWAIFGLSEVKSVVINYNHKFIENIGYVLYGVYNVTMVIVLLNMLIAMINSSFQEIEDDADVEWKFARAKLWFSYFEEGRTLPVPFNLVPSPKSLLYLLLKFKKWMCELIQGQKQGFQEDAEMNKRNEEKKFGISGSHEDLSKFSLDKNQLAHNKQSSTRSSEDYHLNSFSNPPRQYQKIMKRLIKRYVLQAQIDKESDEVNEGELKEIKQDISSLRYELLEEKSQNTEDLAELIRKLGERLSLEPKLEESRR
Chain of Short transient receptor potential channel 4 (Mus musculus) (Q9QUQ5 whole entry, looked up): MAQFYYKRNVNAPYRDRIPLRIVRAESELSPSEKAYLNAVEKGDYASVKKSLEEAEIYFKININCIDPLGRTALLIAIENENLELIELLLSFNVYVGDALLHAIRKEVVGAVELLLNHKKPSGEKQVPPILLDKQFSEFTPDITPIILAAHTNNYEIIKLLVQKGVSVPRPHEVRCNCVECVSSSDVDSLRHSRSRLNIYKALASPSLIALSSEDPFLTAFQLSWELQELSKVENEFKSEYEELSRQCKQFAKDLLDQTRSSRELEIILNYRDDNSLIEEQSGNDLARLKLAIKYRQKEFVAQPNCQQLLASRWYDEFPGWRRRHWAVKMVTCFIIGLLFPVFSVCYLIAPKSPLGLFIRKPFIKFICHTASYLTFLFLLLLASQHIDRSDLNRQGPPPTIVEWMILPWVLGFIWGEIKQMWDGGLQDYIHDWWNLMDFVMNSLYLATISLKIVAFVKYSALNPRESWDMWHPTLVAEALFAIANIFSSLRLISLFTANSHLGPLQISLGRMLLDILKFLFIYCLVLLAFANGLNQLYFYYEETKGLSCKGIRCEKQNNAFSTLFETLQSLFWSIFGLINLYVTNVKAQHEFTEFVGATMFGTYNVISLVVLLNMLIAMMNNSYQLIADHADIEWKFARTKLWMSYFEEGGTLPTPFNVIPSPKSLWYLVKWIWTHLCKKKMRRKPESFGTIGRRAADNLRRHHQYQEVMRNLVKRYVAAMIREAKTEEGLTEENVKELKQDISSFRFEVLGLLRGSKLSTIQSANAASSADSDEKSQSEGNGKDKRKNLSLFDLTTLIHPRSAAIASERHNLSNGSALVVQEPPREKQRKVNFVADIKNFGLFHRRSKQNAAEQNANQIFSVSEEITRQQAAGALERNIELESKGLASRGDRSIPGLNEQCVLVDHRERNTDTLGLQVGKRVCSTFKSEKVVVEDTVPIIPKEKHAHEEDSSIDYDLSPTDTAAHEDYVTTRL

Cc1ccc(S(=O)(=O)N2CCC(C(=O)OCC(=O)N(C)CC(=O)Nc3ccc(F)cc3)CC2)cc1C
inactive: outcome [1] | outcome [2] | outcome [3] | outcome [4] | outcome [5] | outcome [6] | outcome [7] | outcome [8] | outcome [9] | outcome [10] | outcome [11] | outcome [12] | outcome [13] | outcome [14] | outcome [15] | outcome [16] | outcome [17]

Cc1ccc(NC(=O)c2cc(N3C(=O)C=CC3=O)ccc2N2CCOCC2)cc1Cl
inactive: outcome [1] | outcome [2] | outcome [3] | outcome [4] | outcome [5] | outcome [6] | outcome [7] | outcome [8] | outcome [9] | outcome [10] | outcome [11] | outcome [12] | outcome [13] | outcome [14] | outcome [15] | outcome [16] | outcome [17]

Cn1c2ccccc2c(=O)c2c(=O)n(-c3ccccc3)c(-c3ccc(C(C)(C)C)cc3)nc21
inactive: outcome [1] | outcome [2] | outcome [3] | outcome [4] | outcome [5] | outcome [6] | outcome [7] | outcome [8] | outcome [9] | outcome [10] | outcome [11] | outcome [12] | outcome [13] | outcome [14] | outcome [15] | outcome [16] | outcome [17]

CCC(=O)Nc1cc(ON=C(C)C)cc([N+](=O)[O-])c1
inactive: outcome [1] | outcome [2] | outcome [3] | outcome [4] | outcome [5] | outcome [6] | outcome [7] | outcome [8] | outcome [9] | outcome [10] | outcome [11] | outcome [12] | outcome [13] | outcome [14] | outcome [15] | outcome [16] | outcome [17]

CC(C)(C)n1cnc2cc(NCc3ccc(Br)cc3)ccc21
active: potentiation [15] 8.63%
inactive: outcome [1] | outcome [2] | outcome [3] | outcome [4] | outcome [5] | outcome [6] | outcome [7] | outcome [8] | outcome [9] | outcome [10] | outcome [11] | outcome [12] | outcome [13] | outcome [14] | outcome [16] | outcome [17]

CCNc1nc(NC(C)(C)C)nc(N2CCCC2)n1
active: inhibition [5] 77% | inhibition [14] 41.2%
inactive: outcome [1] | outcome [2] | outcome [3] | outcome [4] | outcome [6] | outcome [7] | outcome [8] | outcome [9] | outcome [10] | outcome [11] | outcome [12] | outcome [13] | outcome [15] | outcome [16] | outcome [17]

CN(C)CCCSc1nc(-c2ccccc2)nc2c1CCC2
inactive: outcome [1] | outcome [2] | outcome [4] | outcome [5] | outcome [6] | outcome [7] | outcome [8] | outcome [9] | outcome [10] | outcome [11] | outcome [12] | outcome [13] | outcome [14] | outcome [15] | outcome [16] | outcome [17]
active: potentiation [3] 8%

C(=N\N(Cc1ccccc1)c1ccccc1)/c1cccnc1
inactive: outcome [1] | outcome [2] | outcome [3] | outcome [4] | outcome [6] | outcome [7] | outcome [8] | outcome [9] | outcome [10] | outcome [11] | outcome [12] | outcome [13] | outcome [15] | outcome [16] | outcome [17]
active: inhibition [5] 63% | inhibition [14] 40.3%

N=c1c(C(=O)NCC2CCCO2)cc2c(=O)n3ccccc3nc2n1Cc1ccccc1Cl (stereo not given)
inactive: outcome [1] | outcome [2] | outcome [5] | outcome [6] | outcome [7] | outcome [8] | outcome [9] | outcome [10] | outcome [11] | outcome [12] | outcome [13] | outcome [14] | outcome [16] | outcome [17]
active: potentiation [3] 96% | potentiation [4] 102% | potentiation [15] 101%

Cc1ccc(-n2c(N)cc(=O)nc2SCC(=O)N2CCN(c3ccccc3)CC2)cc1
inactive: outcome [1] | outcome [2] | outcome [3] | outcome [4] | outcome [5] | outcome [6] | outcome [7] | outcome [8] | outcome [9] | outcome [10] | outcome [11] | outcome [12] | outcome [13] | outcome [14] | outcome [15] | outcome [16] | outcome [17]

COc1ccc2sc(N(CCCN(C)C)C(=O)c3ccc(S(=O)(=O)N4CCCc5ccccc54)cc3)nc2c1
inactive: outcome [1] | outcome [2] | outcome [3] | outcome [5] | outcome [6] | outcome [7] | outcome [8] | outcome [9] | outcome [10] | outcome [11] | outcome [12] | outcome [13] | outcome [14] | outcome [16] | outcome [17]
active: potentiation [4] 28% | potentiation [15] 80%

CN(C)CCCNc1nc(N)c([N+](=O)[O-])c(NCc2ccccc2)n1
inactive: outcome [1] | outcome [2] | outcome [3] | outcome [4] | outcome [5] | outcome [6] | outcome [7] | outcome [8] | outcome [9] | outcome [10] | outcome [11] | outcome [12] | outcome [13] | outcome [14] | outcome [15] | outcome [16] | outcome [17]

COc1ccc(Cl)c2sc(N(CCN(C)C)C(=O)CCS(=O)(=O)c3ccc(C)cc3)nc12
inactive: outcome [1] | outcome [2] | outcome [4] | outcome [5] | outcome [6] | outcome [7] | outcome [8] | outcome [9] | outcome [10] | outcome [11] | outcome [12] | outcome [13] | outcome [14] | outcome [15] | outcome [16] | outcome [17]
active: potentiation [3] 12%

CN1CCN(NC(=O)Nc2cc(Cl)cc(Cl)c2)CC1
active: potentiation [4] 29%
inactive: outcome [1] | outcome [2] | outcome [3] | outcome [5] | outcome [6] | outcome [7] | outcome [8] | outcome [9] | outcome [10] | outcome [11] | outcome [12] | outcome [13] | outcome [14] | outcome [15] | outcome [16] | outcome [17]

COc1ccc(/C=N/Nc2nc3ccccc3s2)cc1O
inactive: outcome [1] | outcome [2] | outcome [3] | outcome [4] | outcome [5] | outcome [6] | outcome [7] | outcome [8] | outcome [9] | outcome [10] | outcome [11] | outcome [12] | outcome [13] | outcome [14] | outcome [16] | outcome [17]
active: potentiation [15] 26%
